# Giardia kill – kills Giardia lamblia. Giardia lamblia trophozoite viability. activity change, % at 7.66 µM, hits read low. 340,000 tested, 0.15% active. AID 540267; in the data active = activity change below about -80%; inconclusive = between about -30% and that limit;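 also: parasites exposed to compound for two days anaerobically before the ATP read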
#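 Compounds were tested on trophozoites seeded at 100 cells/well and held 48 hrs at 37 deg C anaerobically. An ATP-based luminescent kit measured the remaining live cells.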
# B2AR arrestin – agonists driving beta-arrestin recruitment to human beta2-adrenergic receptor; 330,000 tested, 0.02% active; Potency, µM (highest dose often 46.1 µM), most hits filed as activators; P07550; beta-arrestin recruitment to beta2AR, cell-based reporter; active = well fitted activation curve with a large enough effect; inconclusive = small, poorly fitted or top-dose-only effect; also: nearly all actives have a fitted effect of over 65% in size
# Target sequence (P07550 whole entry, looked up): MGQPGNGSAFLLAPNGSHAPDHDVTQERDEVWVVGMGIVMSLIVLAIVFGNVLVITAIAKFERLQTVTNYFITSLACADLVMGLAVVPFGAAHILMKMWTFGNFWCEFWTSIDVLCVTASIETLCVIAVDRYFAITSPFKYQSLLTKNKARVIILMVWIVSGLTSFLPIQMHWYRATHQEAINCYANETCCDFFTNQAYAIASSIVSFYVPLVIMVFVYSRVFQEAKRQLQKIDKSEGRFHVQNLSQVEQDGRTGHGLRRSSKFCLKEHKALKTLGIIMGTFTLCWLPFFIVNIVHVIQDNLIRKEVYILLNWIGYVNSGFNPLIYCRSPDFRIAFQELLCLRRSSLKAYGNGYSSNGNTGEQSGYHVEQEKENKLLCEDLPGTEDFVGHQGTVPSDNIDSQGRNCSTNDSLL
# D3 antag – antagonists of human D3 dopamine receptor | P35462 | D3R cells, DiscoveRx beta-arrestin luminescence, antagonist mode; hits give low values | max response, negative = inhibition, % | 360,000 tested, 2.5% active | AID 652054; in the data active = max response below about -50%; inconclusive = no clear call, values can overlap the other calls
#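 Cells plated overnight at 1500 cells/well, then exposed to library compounds with dopamine controls for 90 minutes at 37 degrees C. DiscoveRx reagent added for 30–60 minutes at room temperature; luminescence read, quantitative HTS format.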
# D3 ag – agonists of human D3 dopamine receptor; max activation, %; D3R DiscoveRx beta-arrestin cells, luminescence, 90 min; 410,000 tested, 0.58% active; P35462; AID 652048; in the data active = max activation above about 30%
#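 Agonist mode: compounds and dopamine controls were applied to plated cells for 90 min at 37 degrees C after an overnight attachment at 1500 cells/well. Luminescent read-out followed 30 - 60 minutes at room temperature with DiscoveRx detection reagent.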
# Hits are given with their value; i = inactive; ? = inconclusive; nt = no result given. Hits are enriched below; roughly 2.8% of the tested compounds scored in any of these assays.
SMILES,Giardia kill,B2AR arrestin,D3 antag,D3 ag
Cc1ccc2c(CNCc3cccs3)c(C(=O)O)n(Cc3ccc(F)cc3)c2c1,nt,nt,nt,i
COc1ccc(CNC(=O)Nc2cn(CC(C)C)c(=O)c3ccccc23)cc1,nt,nt,nt,i
COc1ccc2c(c1O)-c1ccccc1CCN(C)C2,i,i,i,i
CC1(C(=O)Nc2ccc3c(c2)OCO3)Cc2c(-c3cccc(C(F)(F)F)c3)ccnc2O1 (stereo not drawn),nt,nt,?,i
COc1ccc(NC(=O)C2(C)Cc3c(-c4ccc5c(c4)OCO5)ccnc3O2)cn1 (stereo not drawn),nt,nt,-53,i
OC(COc1ccccc1)Cn1c2ccccc2c2ccccc21 (stereo not drawn),i,i,i,i
N#Cc1ccccc1S(=O)(=O)N1CCCC(c2nc3c(nnn3Cc3cccc(Cl)c3)c(=O)[nH]2)C1 (stereo not drawn),nt,nt,nt,i
O=C(O)c1cccc(Nc2cc(Cl)c3nonc3c2[N+](=O)[O-])c1,i,i,?,i
COc1cccc(-c2sc3ccc(OC)cc3c2C#CC(C)(C)O)c1,i,i,i,71
CC(C)OC(=O)c1cccc(C(=O)Oc2ccccc2)n1,i,i,-59,i
Cc1ccc(C(=O)O)c(C(=O)Nc2nc3ccccc3s2)c1,i,i,i,30.0
CC(C)Cc1cc(CN2CCCC(CO)(Cc3cccc(Cl)c3)C2)[nH]n1 (stereo not drawn),i,i,-67,i
O=C(O)c1cc(-c2ccc(/C=N/Nc3ccc([N+](=O)[O-])cn3)o2)ccc1Cl,i,i,-75,i
COc1ccccc1N1CCN(CCCCCCOc2ccc(F)cc2)CC1,i,i,-52.1,i
CC(=O)N1CCN(c2ccc(NC(=O)c3ccc([N+](=O)[O-])o3)cc2Cl)CC1,-81,i,i,i
O=C(Nc1ccccc1)Nc1ncc([N+](=O)[O-])s1,?,i,?,i
Nc1cccc2c1C(=O)N(C(=O)/C=C/c1cccc(Br)c1)C2=O,i,i,i,i
CC(C)CCN(C(=O)Nc1ccc(Cl)cc1)C1CCN(C(C)C)CC1,i,i,-59,i
CSc1ccc(CN2CCC(C)(Oc3cccc(F)c3)C2)cc1 (stereo not drawn),nt,nt,-92,i
CC(C)CC(=O)Nc1ncc([N+](=O)[O-])s1,-93,i,?,i
C[C@H](CO)N1C[C@H](C)[C@@H](CN(C)S(C)(=O)=O)Oc2ccc(NC(=O)C3CC3)cc2C1=O,i,i,i,i
COc1ccc(-c2sc3ccc(OC)cc3c2C#CCCO)cc1,i,i,i,i
Cc1ccc(-c2nc(C(=O)NCC3CCCO3)cc3c2[nH]c2ccccc23)cc1 (stereo not drawn),i,i,i,i
COc1ccc(N2CC(O)(c3ccc(F)cc3)[N+]3=C2CCCC3)cc1 (stereo not drawn),i,i,?,i
C=CCn1c(=O)c2c(nc3n2CC(C)CN3c2cccc(OC)c2)n(C)c1=O (stereo not drawn),i,i,-69,i
SMILES,Giardia kill,B2AR arrestin,D3 antag,D3 ag
COC(=O)[C@H](C(C)C)N(Cc1ccccc1)S(=O)(=O)CCN1CCN(c2ccccc2)CC1,i,i,?,i
CC(=O)OCCNc1cc(SC(C)C)c2nonc2c1[N+](=O)[O-],i,i,i,i
CN(c1ccccc1)c1ccc(/C=N/N2CCOCC2)cc1,i,i,-52,i
COc1ccccc1CNC(=O)CN1C(=O)CCc2cc(S(=O)(=O)N3CCCCC3)ccc21,nt,nt,nt,i
COc1ccc(-n2nnnc2C(c2ccnc3ccccc23)N2CCN(C/C=C/c3ccccc3)CC2)cc1 (stereo not drawn),nt,nt,-54,i
COc1cc(C(=O)OC(COCCC(C)C)CN2CCOCC2)cc(OC)c1OC (stereo not drawn),nt,nt,nt,i
C=CCn1c(C)cc(C(=O)CSc2nc3ccccc3[nH]2)c1C,i,i,i,i
COC(=O)c1sc(NC(=O)COc2ccc(C)cc2)nc1C,i,i,i,i
CC(C)(C)N(Cc1cc2ccccc2[nH]c1=O)C(=O)c1cccc([N+](=O)[O-])c1,i,i,i,46.9
COc1cccc2oc(-c3ccco3)cc(=O)c12,i,i,-54,i
CC(O)c1cccc(-c2ccc(CN3C[C@]4(CO)O[C@@H](CO)C[C@@H]4S3(=O)=O)cc2)c1 (stereo partly drawn),i,i,i,44.6
C=C1c2c(Cl)ccc(O)c2C(O)=C2C(=O)[C@]3(O)C(O)=C(C(N)=O)C(=O)[C@@H](N(C)C)[C@@H]3[C@@H](O)[C@H]12,nt,nt,nt,i
O=C(COC(=O)C1CCN(S(=O)(=O)c2cccc3cccnc23)CC1)c1ccc(F)cc1,i,i,-52.4,i
CCOC(=O)C1=C(C)N=C2c3ccccc3C(=O)C2C1c1ccc(Cl)cc1 (stereo not drawn),i,i,?,i
CN(C)c1ccc(/C=N\NC(=O)c2csnn2)cc1,i,i,i,i
COc1ccc(-c2ccc(C)cc2)cc1C1C2C=CCCC2(C)C(=O)N1Cc1ccccc1 (stereo not drawn),i,nt,nt,nt
CCCCN1C=CC(=C2C(=O)c3ccccc3C2=O)C=C1,-95,i,i,i
CC(=O)OCn1ncc(N2CCOCC2)c(Br)c1=O,i,i,i,i
